This is a sample that favours compounds with a hit; in the whole collection about 2.1% have one here.
TLR4-MyD88 inh: inhibitors of human TLR4-MyD88 binding; Toll-like receptor 4 (Homo sapiens), O00206; inhibition, % at 10 µM; Cell-based TLR4-MyD88 binding inhibition assay; 16,000 compounds, 0.06% hits; in the data active = inhibition above about 45%
rat GALR2 agon: agonists of rat galanin receptor 2 (GALR2); Galanin receptor type 2 (Rattus norvegicus), O08726; cell-based GALR2 agonist screen; activation, % at 10 µM; 16,000 compounds, 0.5% hits; in the data active = activation above about 15%
Target sequence (O08726 whole entry, looked up): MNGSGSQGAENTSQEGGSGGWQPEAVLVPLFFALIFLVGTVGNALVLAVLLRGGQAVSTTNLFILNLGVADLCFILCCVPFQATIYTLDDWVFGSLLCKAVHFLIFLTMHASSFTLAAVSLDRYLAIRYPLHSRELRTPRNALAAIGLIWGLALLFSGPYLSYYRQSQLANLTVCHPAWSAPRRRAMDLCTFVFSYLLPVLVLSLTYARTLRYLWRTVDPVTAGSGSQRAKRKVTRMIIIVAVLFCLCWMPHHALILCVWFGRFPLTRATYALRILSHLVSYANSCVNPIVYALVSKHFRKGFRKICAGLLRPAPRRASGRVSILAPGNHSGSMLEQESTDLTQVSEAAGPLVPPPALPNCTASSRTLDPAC
S1P1 agonist: activates the human S1P1 receptor. S1P1 agonist cell-based reporter assay. activation, % at 4.5 µM. 16,000 compounds, 1.5% hits. AID 1044, 2008; in the data active = activation above about 80%
OPRK1 antag MB: antagonists of human kappa opioid receptor OPRK1, Maybridge library | Kappa-type opioid receptor (Homo sapiens), P41145 | OPRK1 cells, antagonist mode, fluorescence readout | inhibition, % at 9 µM | 16,000 compounds, 0.4% hits | AID 652031, 2013; in the data active = inhibition above about 50%
Numbers without * were called inactive; · = no result shown.

SMILES	TLR4-MyD88 inh	rat GALR2 agon	S1P1 agonist	OPRK1 antag MB
C=CCn1c(-c2sc3nnc(-c4ccccc4)c(-c4ccccc4)c3c2N)n[nH]c1=S	-4.7	11.3	63.3	57.2*
Fc1ccc2c(c1)/C(=N\Nc1cc(C(F)(F)F)ccc1Cl)CCO2	1.6	0.5	-26.1	6.6
CC1CC(=O)Nc2ccccc2N1S(=O)(=O)c1cn(C)cn1 (stereo unspecified)	9.4	-5.7	120.8*	4.3
N/C(Cc1cccs1)=N\OC(=O)Nc1cc(Cl)cc(Cl)c1	-16.2	-1.6	3.5	1.0
N/C(=N\OC(=O)c1cccc(C(F)(F)F)c1)c1cnccn1	-2.8	3.3	9.1	2.6
Nc1cnc(Oc2c(Cl)cccc2Cl)c(C(F)(F)F)c1	9.7	-4.9	86.2*	-0.1
C1=CC2C(C1)C1CC(NC3=NCCS3)C2C1 (stereo unspecified)	7.5	-10.1	-12.9	-23.7
COc1ccc([N+](=O)[O-])c(S(=O)(=O)c2ccc(Cl)cc2)n1	-8.0	-13.2	104.0*	81.6*
NC1=NNC(=O)/C1=C\c1cc([N+](=O)[O-])ccc1N1CCOCC1	-9.2	24.9*	-2.6	10.6
O=C(CO/N=C/c1ccc(Cl)cc1Cl)NNC(=S)Nc1cc(Cl)ccc1Cl	0.1	-4.0	85.8*	9.0
CCOC(=O)C1CCN(C(=O)c2sc(-c3ccccc3)nc2C)CC1	0.7	-6.4	4.7	3.8
COc1ccc(/C=C(\C#N)C(=O)c2cc(C(C)(C)C)on2)cc1	-1.9	21.4*	-9.2	16.6
O=C1c2ccccc2C(=O)C1C(C[N+](=O)[O-])c1c(F)cccc1Cl (stereo unspecified)	1.0	0.2	17.9	-7.9
C#CCOC(=O)Nc1cnc(Oc2c(Cl)cccc2Cl)c(C(F)(F)F)c1	1.2	-9.9	98.6*	12.1
CCC(=O)Nc1cccc2c(NC(=O)CC)cccc12	12.3	-4.4	82.3*	6.6
CC1(C)CC(=O)c2c(SCCOC(=O)Nc3ccc(OC(F)(F)F)cc3)sc(C#N)c2C1	-15.9	-10.5	-19.4	-12.6
Cc1c(C(=O)Cn2ccnc2)sc2ccc(Cl)cc12	2.2	-10.7	104.3*	-13.9
NNC(=O)c1cnn(-c2ccc(Cl)cc2)c1C(F)(F)F	-6.5	-0.8	-21.9	-5.0
Cc1c(C)n(Cc2ccc(Br)cc2)c(=O)n(Cc2ccc(Br)cc2)c1=O	3.1	-10.4	102.3*	-0.6
O=S(=O)(Cc1ccc(Cl)cc1)NCc1cccnc1	-2.5	27.2*	-14.8	-8.4
Cc1csc(-c2nc(-c3ccc(C(F)(F)F)cc3)no2)c1	0.6	-6.6	85.7*	-4.4
COC(=O)c1ccccc1-n1cccc1C(=O)OC	3.6	-3.1	-1.0	3.1
N/C(=N\OC(=O)c1cccc(Cl)c1)c1cccc(C(F)(F)F)c1	-1.6	-6.4	98.6*	3.5
Cc1nn(C)c(Sc2ccc(C(F)(F)F)cn2)c1[N+](=O)[O-]	-4.6	-7.5	-8.2	-7.3
O=[N+]([O-])c1c(Sc2ccc(Cl)cc2)ccc2nsnc12	-25.8	11.4	-6.1	69.1*
SMILES	TLR4-MyD88 inh	rat GALR2 agon	S1P1 agonist	OPRK1 antag MB
CSc1ncccc1C1=N/C(=C\c2ccc(C(F)(F)F)cc2)C(=O)O1	-3.6	-1.2	-10.7	-19.7
CC(C)(C)C(=O)OCc1nc(-c2cc(-c3ccccc3)no2)cs1	·	3.6	20.8	5.0
O=C(Cn1c2c(c(=O)n3ncnc13)CCC2)N/N=C/c1cccs1	1.1	-6.0	-8.1	-9.1
CCOC(=O)COc1nc(-c2cccs2)cc(-c2ccco2)c1C#N	1.4	-7.8	-16.0	-26.0
CC(=O)N1CCC(C(=O)NCc2cc3ccccc3s2)CC1	1.8	-6.4	2.7	5.0
Cc1cc(/C(N)=N/OC(=O)c2ccno2)no1	11.5	-8.6	6.0	11.7
NC(=O)N/N=C/c1ccc(-c2cc(C(F)(F)F)cc(C(F)(F)F)c2)s1	7.2	-6.2	97.5*	3.7
N#C/C(=N\Nc1ccccc1Cl)S(=O)(=O)c1ccc(Cl)cc1	-29.3	-12.3	111.5*	20.9
CCOC(=O)c1cc(NC(=O)Nc2cccc(Cl)c2)ccc1Oc1cncc(Cl)c1	-0.7	-11.6	80.1*	19.6
N/C(=N\OC(=O)c1cccc(C(F)(F)F)c1)c1ccc(OCC(F)(F)F)nc1	0.4	-5.7	84.5*	-12.1
O=[N+]([O-])c1ccc(N2CCC(n3cccc3)CC2)cc1	0.7	-1.2	3.9	-4.0
CCOC(=O)c1cnc(SCc2ccc(Cl)cc2)nc1C(F)(F)F	-1.0	-7.5	80.6*	4.2
CS(=O)(=O)/C(C#N)=C/c1ccccc1OCc1c(Cl)cccc1Cl	-4.6	18.2*	30.3	23.1
Cc1nc(-c2noc(-c3ccc(C(F)(F)F)cc3)n2)cs1	4.8	-5.9	14.4	-3.4
N#Cc1sc2sc(C#N)c(-c3cccs3)c2c1N	1.7	-8.4	-6.3	-11.9
O=C(NC(=O)N1CCOCC1)c1nnc(-c2ccccc2)o1	-3.4	-5.0	-16.8	8.8
COC(=O)[C@H]1CC2CC1[C@H](OS(=O)(=O)c1ccc(C)cc1)C2 (stereo partly specified)	6.9	-6.3	-7.0	-1.2
N#Cc1c(OCC(F)(F)F)ccc(S(=O)(=O)N2CCOCC2)c1OCC(F)(F)F	5.0	-5.7	-3.6	-17.6
CCCCCC[n+]1ccccc1/C=C/c1ccc(N(C)C)cc1	63.6*	-13.5	113.2*	71.5*
CC(=O)c1sc2nc(-c3cccs3)cc(C(F)(F)F)c2c1N	22.0	-7.1	12.4	88.6*
O=C(c1ccco1)N1CCN(c2nc(-c3cccs3)ns2)CC1	-2.4	-3.2	-4.7	-8.5
Cc1ccsc1CNC(=O)c1sccc1Cl	8.4	-5.2	-7.5	0.1
COc1ccccc1NC(=S)C(C#N)C(=O)N1CCOCC1 (stereo unspecified)	-0.7	-3.0	-10.0	-7.5
O=S1(=O)CCN(Cc2cc3ccccc3s2)CC1	1.6	35.6*	-9.2	2.7
O=[N+]([O-])c1ccc(N2CCc3ccccc32)cc1	24.4	-12.8	44.6	64.6*
SMILES	TLR4-MyD88 inh	rat GALR2 agon	S1P1 agonist	OPRK1 antag MB
CCOC(=O)c1sc(COc2cccc(Cl)c2)nc1C	-1.3	-6.9	90.8*	2.9
CSc1ccc(C(F)(F)F)cc1NC=C(C#N)C#N	-2.4	-9.0	89.5*	26.5
CC(C)c1ccc(NC(=O)CSc2nccc(-c3ccco3)n2)cc1	-0.8	-8.4	-8.9	6.5
N#C/C(=C\c1ccc(C#Cc2ccccc2)cc1)C(=O)c1ccco1	-3.8	3.9	8.0	3.7
Cc1cc(C(=O)O/N=C(\N)c2ccc(C(C)(C)C)cc2)no1	7.1	-6.5	89.8*	23.6
COc1ccc(C(=O)Nc2ccc(N3CCN(c4ncccc4C(F)(F)F)CC3)nc2)cc1	-11.7	-6.2	92.9*	8.7
CN(C)C(=O)/C=C/c1ccccc1	1.4	-3.5	-7.9	20.2
CC(=O)Nc1ccc(F)cc1NC=C(C#N)C#N	2.3	-4.2	0.8	13.2
Cc1ccc(C(=O)CSC#N)cc1	-6.1	-7.0	-9.3	15.2
Cc1c(C(=O)CC#N)sc2ccc(Cl)cc12	3.9	-7.2	-8.1	-3.6
O=C(CSc1nc2ccccc2c(=O)[nH]1)c1cc2ccccc2o1	-3.6	-4.5	91.8*	1.7
COc1ccc(CC(N)=S)cc1	4.7	-6.7	12.1	18.6

Source: PubChem BioAssay
